Laboratory results taken from PubChem BioAssay (NCI).
Where “and” joins values, the source holds several entries; their conditions need not be identical. Equal entries are not always repeated. This is part of a sample that, as a whole, favours compounds with a hit. Of some 79,000 tested, about 15% had one in any assay. No stated cut-off is given here; in the data, active means growth inhibition above about 70%; inactive means the rest.

Columns and labels:
[1] = NCI Yeast Anticancer Drug Screen. Data for the rad50 strain (AID 155);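 further: 0% = growth of vehicle-only cultures of the same strain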; details: S. cerevisiae rad50 strain growth inhibition; at 50.0 µM; hits give high values
How it was run: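 Genetically altered yeast (DNA repair pathway); compound treatment; growth inhibition vs vehicle ctrl.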

[2] = NCI Yeast Anticancer Drug Screen. Data for the mec2-1 strain (AID 157); details: S. cerevisiae mec2-1 strain, at 50.0 µM, hits give high values
How it was run: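 Compounds were applied to mec2-1 yeast cells. Their growth was then compared with that of vehicle-treated cultures to give growth inhibition.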

[3] = NCI Yeast Anticancer Drug Screen. Data for the sgs1 mgt1 strain (AID 161);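 further: 0% = growth of cultures given vehicle only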; details: S. cerevisiae sgs1 mgt1 strain, at 50.0 µM, hits give high values
How it was run: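 Compounds are added to genetically altered yeast, and growth is compared with cultures given vehicle alone to give percent inhibition.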

[4] = NCI Yeast Anticancer Drug Screen. Data for the cln2 rad14 strain (AID 165);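 further: 0% = growth equal to vehicle treated cultures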; details: S. cerevisiae cln2 rad14 strain, at 50.0 µM, hits give high values
How it was run: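 Strain: cln2 rad14 yeast, altered in cell cycle control and DNA damage repair. Read-out: growth inhibition vs vehicle.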

[5] = NCI Yeast Anticancer Drug Screen. Data for the bub3 strain (AID 167); details: S. cerevisiae bub3 mutant strain, at 50.0 µM, hits give high values
How it was run: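 Yeast carrying a defined mutation is treated with each compound, and growth is compared with that of vehicle-exposed cells to give inhibition.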

[6] = NCI Yeast Anticancer Drug Screen. Data for the mlh1 rad18 strain (AID 175); details: S. cerevisiae mlh1 rad18 strain growth inhibition; at 50.0 µM; hits give high values
How it was run: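 A repair-deficient yeast strain is exposed to test compound, and growth is scored relative to vehicle-treated controls.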

Measured: growth inhibition

S=C=Nc1ccccn1
inactive: [1] 9.9% | [2] 3.35% | [3] 22.1% | [4] 7.8% | [5] 30.6% | [6] 21.9%

CC1=C(O)C(=O)[C@@H]2O[C@@H]2C1=O
inactive: [1] 42% | [2] 29.6% | [3] 43.8% | [4] 14% | [5] 31.3% | [6] -35.4%

CC1N=NNN1C (centres undefined)
inactive: [1] -1.8% | [2] -9.7% | [3] -2.3% | [4] -5.9% | [5] 8.75% | [6] -8.65%

CC1(C)SC2C(NC(=O)Cc3ccccc3)C(=O)N2C1C(=O)O (centres undefined) (tested in a mixture with another compound)
inactive: [1] 2.2% | [2] 0.85% | [3] 13.5% | [4] -2.3% | [5] -12.3% | [6] -11.7%

c1ccc2c(c1)[Se]c1ccccc1[Se]2
inactive: [1] -14.2% | [2] -22.8% | [3] 0.65% | [4] 8.55% | [5] 23.1% | [6] -7.45%

CCOP(O)(=S)OCC
inactive: [1] 16.8% and 9.55% and 2.25% | [2] 23.4% and 10.2% and 2.35% | [3] 11.6% and 7.65% and -4.2% | [4] -2.05% and 20.1% and 6.7% | [5] -15.8% and -14.5% and -14% | [6] 17% and 18.8% and 3.2%

CC1CN1P1(N2CC2C)=NP(N2CC2C)(N2CC2C)=NP(N2CC2C)(N2CC2C)=N1 (centres undefined)
inactive: [1] -2.45% | [2] 1.3% | [3] 2.75% | [4] 15.7% | [5] -2.2% | [6] 5.5%

[N-]=[N+]=NP1(=O)OC(c2ccccc2)=CCN1c1ccccc1 (centres undefined)
inactive: [1] -9.2% | [2] -9.5% | [3] -8.45% | [4] 20.7% | [5] 8.65% | [6] -4.1%

COc1cc2c(c(OC)c1OC)-c1ccc(O)c(=O)cc1[C@@H](NC(C)=O)CC2
inactive: [1] 24% and 43.6% | [2] 1.95% and 34.6% | [3] 54.9% | [4] 35.5% | [5] 62.5% | [6] 22.9% and -13.1%

C[CH2][Pb]([CH2]C)([CH2]C)[n]1ccnc1
inactive: [1] -22.6% | [2] -6.8% | [3] -11.9% | [4] -29.3% | [5] -1.4% | [6] -9%

COC(=O)C(N)Cc1ccc(OC)c(N(CCCl)CCCl)c1 (centres undefined)
inactive: [1] 17% | [2] -0.6% | [3] -11.2% | [4] 2.8% | [5] 3% | [6] 6.55%

COc1ccc(C=C2C(=O)N(C)C(=O)N(C)C2=O)cc1
inactive: [1] 4.8% | [2] 2.1% | [3] -13.2% | [4] 22.3% | [5] 28% | [6] 36.5%

CCOC(=O)C1(C#N)C(C#N)(C#N)C12CCCCC2 (centres undefined) (tested in a mixture with another compound)
inactive: [1] 36.5% | [2] 10.1% | [3] 56% | [4] 4.9% | [5] 33.8% | [6] 23.2%

CCOC(=O)C1Cc2ccc(OC)cc2C2=CC(=O)CCC21 (centres undefined)
inactive: [1] -13.4% | [2] -16.9% | [3] -9.4% | [4] 1.65% | [5] 5.4% | [6] -1.15%

O=P(CCl)(Oc1ccc(Cl)cc1)Oc1ccc(Cl)cc1
inactive: [1] 20.6% | [2] 16.1% | [3] 6% | [4] -19.4% | [5] 7.5% | [6] -10.2%

CC(=O)OC1CCC2C3CCC4CC5(CCC4(C)C3CCC12C)CO5 (centres undefined)
inactive: [1] -2.45% | [2] -10.7% | [3] -26.2% | [4] 1.2% | [5] 1.75% | [6] 1.2%

c1ccc(C2=NC(c3ccccc3)N3CC23c2ccccc2)cc1 (centres undefined)
inactive: [1] 12.8% | [2] 15.2% | [3] 5.05% | [4] -7.6% | [5] 15.2% | [6] 24.4%

COc1ccc2c(c1)C(=O)C(N)C2 (centres undefined)
inactive: [1] 2% | [2] 1.95% | [3] 0.5% | [4] -21.6% | [5] 7.4% | [6] 20.1%

CCOC(=O)C1C(=O)C(C(=O)OCC)C2c3ccccc3-c3ccccc3C1N2C (centres undefined)
inactive: [1] 29.8% | [2] 7.25% | [3] 35.2% | [4] -7.35% | [5] 8.7% | [6] 15.7%
